Bioassay records as filed in PubChem.
A selection: hits, their analogues and other compounds. The true share with any hit is near 7.4%.
Rab9 prom act – Rab9 promoter activation. Potency, µM (top dose mostly 9.22 µM), inactives show at the highest dose activation, negative = inhibition, usual class: activators. AID 485297. Huh7 Rab9 promoter-luciferase reporter, luminescence, 24 h. hit rate 2.8% among 320,000; further: % of control where 0% means no effect; nearly all actives have a fitted effect of over 60% in size
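Huh7 cells stably carrying a Rab9 promoter-luciferase reporter, 1500 cells per well in OP-MEM I with 10% FBS, treated with compound 24 hours at 37C. Luciferase activity read by luminescence after 10 minutes with Amplite reagent.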
ELG1 genotoxic – inducers of genotoxicity in HEK293T ELG1-luciferase cells; HEK293T ELG1-luciferase reporter, luminescence, 16 h; Potency, µM (highest dose often 46 µM), inactives show top-dose activity change, positive = activation, actives largely listed as activators; hit rate 1.3% among 330,000; AID 504466; further: % of control where 0% means no effect; nearly all actives have a fitted effect of over 60% in size
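Screening used a luciferase reporter fused to human ELG1 in HEK293T cells. Luminescence was read on a CCD plate imager after 16 hr exposure and 30 min ONE-Glo incubation.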
SMN2 splice up – SMN2 splice variant enhancement | HEK293 SMN2-luciferase splicing reporter, luminescence, 30-36 h | Potency, µM (highest dose often 46.1 µM), for the others: top-dose activity change, positive = activation, most hits filed as activators | hit rate 2.8% among 210,000; further: % of control where 0% means no effect; nearly all actives have a fitted effect of over 55% in size
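qHTS luciferase splicing reporter: luminescence rises when SMN2 exon 7 is included in transfected HEK293 cells. Compound exposure lasted 30-36 h at 37C, with 4.5 mM final sodium butyrate as control, followed by a ONE-Glo read.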
NPC1 promoter act – activators of NPC1 promoter. Huh7 NPC1 promoter luciferase reporter, 24 h. Potency, µM (titrated, usually from 9.22 µM), without a hit: at the highest dose activation, hits mostly activators. hit rate 2.4% among 320,000. AID 485313; further: % of control where 0% means no effect; nearly all actives have a fitted effect of over 60% in size
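Huh7 reporter cells (NPC1 promoter driving luciferase) are dosed with compound for 24 h at 37 °C, 5% CO2; luciferase detection reagent is then added and luminescence measured after 10 min at ambient temperature.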
FLuc modulator – firefly luciferase modulation, counter-screen for miR-21 project | P08659 | purified FLuc, Km substrates, luminescence inhibition | Potency, µM (titrated, usually from 57.5 µM), for inactives: at the top dose activity change, negative = inhibition, hits mostly inhibitors | hit rate 6.9% among 360,000 | AID 588342;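 further: plate controls were vehicle for no effect and reference inhibitor for full effect; nearly all actives have a fitted effect of over 55% in size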
Target sequence (P08659 whole entry, looked up): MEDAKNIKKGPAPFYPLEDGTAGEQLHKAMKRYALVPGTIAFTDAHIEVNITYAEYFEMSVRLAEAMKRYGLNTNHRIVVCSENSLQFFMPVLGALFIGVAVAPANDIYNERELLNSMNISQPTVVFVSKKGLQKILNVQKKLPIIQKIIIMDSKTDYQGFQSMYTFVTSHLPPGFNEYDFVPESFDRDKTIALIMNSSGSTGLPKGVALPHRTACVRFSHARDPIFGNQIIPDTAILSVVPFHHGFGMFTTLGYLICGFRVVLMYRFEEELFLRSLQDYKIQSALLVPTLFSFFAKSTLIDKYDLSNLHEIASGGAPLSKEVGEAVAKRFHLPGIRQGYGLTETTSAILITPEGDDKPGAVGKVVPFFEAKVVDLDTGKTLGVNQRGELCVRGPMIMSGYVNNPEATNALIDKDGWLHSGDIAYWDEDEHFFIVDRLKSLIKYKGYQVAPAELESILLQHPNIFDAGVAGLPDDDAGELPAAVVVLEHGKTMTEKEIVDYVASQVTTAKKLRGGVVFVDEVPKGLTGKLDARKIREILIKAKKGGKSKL
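Purified P. pyralis luciferase, 10 nM final, with Km-level 10 uM D-luciferin and 10 uM ATP in 50 mM Tris acetate pH 7.5, 10 mM Mg acetate, 0.01% Tween-20, 0.05% BSA; 6-point qHTS titration about 60 µM downward; luminescence read.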
An asterisk follows results filed as active; ? = inconclusive; . = no result given; [ ] = remark or other dose. The call rests on the fitted dose curve; in most records, active means well fitted curve in the direction sought with a large enough effect; inconclusive means small, poorly fitted or top-dose-only effect, or another doubt; inactive means no such curve, though single readings can be large; an effect the other way counts as inactive or inconclusive. Potency means the concentration at half of the fitted maximal effect.

SMILES	Rab9 prom act	ELG1 genotoxic	SMN2 splice up	NPC1 promoter act	FLuc modulator
CC(=O)Nc1ccc(N=NC2C(=O)N(C(N)=S)N=C2C)cc1 (stereo unspecified)	?	?	.	?	12µM*
CCOC(=O)c1cccc(NC(=O)CCc2c(C)nn(-c3ccc(N4CCCCC4)nn3)c2C)c1	.	.	.	.	11µM*
CC(C)NC(=O)c1[nH]nc2c1CCc1ccccc1-2	3.5µM*	?	.	?	19µM*
c1ccc(-n2ncc3c(NCc4cccs4)ncnc32)cc1	2µM*	10µM*	11µM*	3.5µM*	12µM*
O=C(/C=C/c1cccc([N+](=O)[O-])c1)Nc1cccc(NC(=O)c2ccco2)c1	7%	-5%	-1%	2%	19µM*
Cc1cccc2sc(NC(=O)CSc3cn[nH]n3)nc12	1%	0%	.	-3%	-15%
CCOc1ccc(C(=O)Nc2ccccc2-c2ccccc2)cc1Cl	2%	0%	-15%	-3%	-2%
COc1ccc(/C=N/NC(=O)c2nonc2C)cc1	?	?	?	18%	1.9µM*
CCOc1ccccc1NC(=O)Nc1ccc(Cl)cc1	12%	7%	-21%	?	21µM*
O=S(=O)(c1ccccc1)N1CCC2(CCCN(Cc3cc(C(F)(F)F)cc(C(F)(F)F)c3)C2)CC1	.	.	-28%	.	.
COc1ccc2cc1Oc1ccc(cc1)C[C@@H]1c3c(cc(OC)c4c3Oc3cc5c(cc3O4)CCN[C@H]5C2)CCN1C	.	.	-6%[9.22 µM]	.	.
COc1cc2c(cc1NC(=O)COc1ccccc1OC)oc1ccccc12	-4%	?	6%	13%	3%
COc1ccc(C/C(O)=C(\C#N)c2nc3ccccc3s2)cc1	-3%[1.84 µM]	-8%	-45%	-4%	?
COc1ccc(OC)c(CNC(=O)Cc2ccc(NC(=O)N3CCSc4ncccc43)cc2)c1	.	.	.	.	-13%
Cc1ccc(NC(=O)Nc2cccc(Cl)c2)c(C(=O)O)c1	-5%	8%	-7%	18%	12µM*
O=C(NCCc1ccccn1)c1ccc(OC(F)F)cc1	0.79µM*	?	11µM*	1.4µM*	11µM*
O=C(O)c1ccc(/C=N/N2CCN(c3ccccc3)CC2)cc1	1.4µM*	15%	.	1.1µM*	4.3µM*
Cc1ccc2sc(NC(=O)c3cccc(N4C(=O)CCC4=O)c3)nc2c1C	11%	2%	.	17%	1.9µM*
CCN1CC(CNCc2cn(-c3ccc(OC)cc3)nc2-c2ccccc2Cl)CC1=O (stereo unspecified)	3%	0%	.	-6%	?
CC(=O)Nc1ccc(-c2nnc(SCC(=O)Nc3ccc4c(c3)oc3ccccc34)n2C)cc1	?	1%	-4%	?	1.2µM*
NC1=NC(=O)/C(=C\c2ccco2)S1	0%	2%	.	-3%	17µM*
O=C(O)C[C@H](NC(=O)CP(=O)(O)O)C(=O)O.[NH-][C@@H]1CCCC[C@@H]1[NH-].[Pt]	.	.	2.5µM*	.	.
COc1cccc(NC(=O)C(C)C)c1	-6%	2%	.	-2%	-3%
COc1ccc(CCNC(=O)c2cc(-c3ccc(C)c(C)c3O)n[nH]2)cc1OC	0%	-13%	-32%	-1%	?
O=C1c2ccccc2C(=O)N1CSc1nnc(Nc2ccccc2F)s1	9%	14%	6.3µM*	4%	2%
SMILES	Rab9 prom act	ELG1 genotoxic	SMN2 splice up	NPC1 promoter act	FLuc modulator
O=C(CCS(=O)(=O)c1ccccc1)N1CCN(c2ccccc2)CC1	1.6µM*	?	.	2.8µM*	12µM*
Cc1ccc(Nc2nc(N)nc(CCl)n2)c(C)c1	-49%	-17%	.	-37%	11µM*
COc1cccc(CNC(=O)CCCn2c(=O)c3cccn3c3ccc(F)cc32)c1OC	.	.	.	.	3%
O=S(=O)(c1cccs1)N1CCCc2cccc(O)c21	3.5µM*	5%	9%	8%	19µM*
Cc1cccc(OCc2ccc(C(=O)N3CCOCC3)o2)c1	3%	-1%	.	3%	0%
CCOC(=O)C1=C(C)N=C2c3ccccc3C(=O)C2C1c1ccc(Cl)cc1 (stereo unspecified)	-6%	-5%	-4%	-4%	0%
N/C(=N\OC(=O)c1cccc(F)c1)c1cccc([N+](=O)[O-])c1	21%	?	.	26%	1.5µM*
CC(=O)c1cccc(NS(=O)(=O)c2ccc(NC(=O)N3CCCCC3)cc2)c1	-24%	0%	.	-26%	0%
Cc1cn2c(=O)cc(COc3cccc(NC(=O)c4ccc(C(C)(C)C)cc4)c3)nc2s1	.	.	9%	.	1.2µM*
CCc1nnc(NC(=O)c2cc(C)oc2C)s1	7%	18%	.	-1%	17µM*
COc1ccccc1OCc1nnc(SCC(=O)Nc2ccc(N3CCOCC3)cc2)n1C	16%	1%	.	4%	12µM*
CCn1c(-c2cc(Br)cc(OC)c2O)nc2cc(S(=O)(=O)N(C)C)ccc21	-6%	-14%	-15%	-5%	-1%
O=C(NCC1CCCO1)c1coc2nc3ccccc3nc12 (stereo unspecified)	9%	-1%	5%	3%	11µM*
CCn1c(/C=C/c2ccccc2Cl)nc2ccccc2c1=O	22%	6%	.	21%	27µM*
O=C(Nc1nonc1-c1ccc(Br)cc1)c1ccco1	.	.	.	.	-1%
CC(C)Nc1ncnc2c1cnn2-c1ccccc1	0.35µM*	?	0.63µM*	1.4µM*	2.4µM*
C=Cc1ccc(CSc2nc(-c3ccc(C)cc3)nc3c2Cc2c(CO)cnc(C)c2O3)cc1	.	.	.	.	3%
COc1ccc(CNC(=O)c2ccc(-c3ccccc3)cc2)cc1	?	?	2%	?	?
Cc1nn(-c2ccccc2)c(Cl)c1/C=C1\C(=O)N(C)C(=S)N1C	-2%	0%	9%	-8%	-3%
O=S(=O)(O)c1ccc2c(N=Nc3c(O)ccc4ccccc34)cccc2c1	.	.	-7%[9.22 µM]	.	.
CC(C)(C)c1ccc(NC(=O)CON=C(N)c2ccccc2)cc1	-2%	2%	.	-2%	?
CCN=c1scc(-c2cccs2)n1/N=C/c1cc(OC)ccc1O	?	?	?	2µM*	2.4µM*
CCc1ccc2oc(-c3cc(N=Cc4cccc(OC)c4O)ccc3O)nc2c1	4µM*	?	14µM*	4.5µM*	0.43µM*
CC(C)(C)C1CCc2onc(C(=O)Nc3sc4c(c3C#N)CCCC4)c2C1 (stereo unspecified)	.	.	9%	.	?
COc1cccc2nc3cc(C)c(C)cc3nc12	0.89µM*	1.5µM*	.	0.89µM*	0.76µM*
COc1cccc(-c2nn(-c3ccc(C)cc3)cc2C(=O)N(C)CC(=O)Nc2cccc(F)c2)c1	-7%	-13%	.	-3%	8.5µM*
Cc1cc(C(=O)Nc2ccccc2)oc1C	2.8µM*	?	20µM*	?	12µM*
